# Bioassay records from PubChem.
# Pf Dd2 growth = Plasmodium falciparum Dd2 growth inhibition; P. falciparum Dd2 growth, SYBR Green, 72 h; Potency, µM (series often up to 28.9 µM), inactives show top-dose activity, negative = inhibition, actives largely listed as inhibitors; hit rate 4.3% among 120,000; AID 1347417; active = well fitted inhibition curve with a large enough effect;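 note: plate controls were DMSO vehicle for no effect and reference drug for full effect; nearly all actives have a fitted effect of over 65% in size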
#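 Readout: SYBR Green fluorescence, 485 nm excitation, 535 nm emission, after ~16 h lysis at 37C. Before that, Dd2-infected red cells (2.5% hematocrit) grew 72 h with compound, 29 uM top final concentration.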
# An asterisk follows results filed as active; i = inactive; [ ] = another dose, or the depositor's remark. The full list was thinned out, with hits kept by preference. Potency is the fitted concentration of half-maximal effect.
SMILES,Pf Dd2 growth
CC(=O)Nc1cccc(-c2cc(-c3ccncc3)c3cncn3c2)c1,i
CSc1cccc(NC(=O)Cn2nc(C)c3sc4ccccc4c3c2=O)c1,7%
CC(C)NC(=O)c1ccc(Cn2c(SCC(N)=O)nc3ccccc3c2=O)cc1,18%
CC1CCN(CCCNC(=O)CN2C(=O)CSc3ccc(S(=O)(=O)N4CCC(C)CC4)cc32)CC1,8.9µM*
COc1ccc(S(=O)(=O)N(CC(=O)NCc2ccccc2OC)c2ccc(C)cc2)cc1,-20%
COc1ccc(CC(=O)NCCc2csc(-c3cccc(C)c3)n2)cc1,13µM*
Cc1ccc(NC(=O)c2ccc(=O)n(CC(=O)Nc3cc(C)cc(C)c3)n2)cc1,26%
CSCc1noc(CNC(=O)CC(c2ccccc2)c2ccccc2Cl)n1 (centres undefined),-3%
COc1ccc(NC(=O)Cn2c(-c3ccc(Cl)cc3)nc(C)cc2=O)cc1,-4%
O=C(c1ccccc1Br)N(Cc1ccco1)C1CCS(=O)(=O)C1 (centres undefined),i
Cc1ccc(/C=C/c2onc(C)c2S(=O)(=O)N2CCC(C(=O)Nc3cc(F)ccc3F)CC2)cc1,-1%
COCc1cn(C[C@H]2C[C@@H](NC(=O)c3ccc4c(c3)OCO4)[C@H](O)[C@@H]2O)nn1,12%[44.1 µM]
CCc1nc2c(c(-c3ccc(O)cc3)n1)CN(Cc1ccccc1OC)CC2,-17%
Cc1cc(C)cc(NC(=O)Cn2cc(C(=O)c3ccncc3)c(=O)c3cc(C)c(C)cc32)c1,-24%
O=C(CCC[C@H]1NC[C@@H]2CC1CN(Cc1ccccc1)C2)N1CCOCC1,-23%
CCS(=O)(=O)c1ncc(Cl)c(C(=O)Nc2c(C(=O)Nc3cccc(C)c3)oc3ccccc23)n1,-22%
O=C(NC1CCC1)c1c(OCC2CC2)cc(=O)n2c1CCOCC2,0%
Cc1ccc(-n2ncc(C(=O)N3CCN(c4cccc(C)c4)C(C)C3)c2C2CCN(C(=O)OC(C)(C)C)CC2)cc1 (centres undefined),4.5µM*
CCOC(=O)C1CCN(C(c2cccc(F)c2)c2c(O)cc(C)n(Cc3ccco3)c2=O)CC1 (centres undefined),i
CCn1cc2nc(SCc3cccc(C)c3)n(CCc3ccccc3)c(=O)c2n1,i
COc1ccccc1CCN1Cc2cc(NC(=O)Cc3cccs3)ccc2OC(C)C1=O (centres undefined),11µM*
COc1ccc(CC(=O)NCc2ccc3c(c2)CCN3C(=O)c2ccc(Cl)cc2)cc1,-3%
CCOC(=O)c1ccc2c(c1)N(CC(=O)Nc1cc(F)ccc1F)C(=O)c1ccccc1S2,-26%
COCCC(=O)N1CCC(N2C(=O)C3(CCCCC3)C2c2ccccc2)CC1 (centres undefined),-28%
CC(C)Oc1cccc(-c2n[nH]c3c2CC(=O)N(CCOc2ccccc2)C3)c1,8.9µM*
SMILES,Pf Dd2 growth
COc1ccc(-c2c(C)c3cc(OC(=O)N4CCOCC4)ccc3oc2=O)cc1,-17%
CCOc1cccc(-c2noc(-c3nnn4c3COC(c3cccc(OC)c3)C4)n2)c1 (centres undefined),-2%
COCCn1c(=O)c2c(n1Cc1ccccc1)CN(Cc1ccc(C(C)C)cc1)CC2,-10%[44.1 µM]
CN(C)c1ccc(NC(=O)Cn2cc(S(=O)(=O)Cc3cccc(Cl)c3)c3ccccc32)cc1,i
CCc1nc(-c2nnn3c2COC(c2ccc(OC)cc2)C3)no1 (centres undefined),i
O=Cc1ccc(N2CCN(C(=O)NC3CCCCC3)CC2=O)cc1,1%
CCC(=O)N1Cc2ccccc2CC2(CCN(Cc3ccncc3)C2)C1 (centres undefined),-24%
CCNc1ncnc2sc3c(c12)CCN(C(=O)c1ccnn1C)C3,11µM*
O=C(NCc1ccco1)C1CCc2nc(N3CCN(C(=O)C4CCC4)CC3)sc2C1 (centres undefined),i
CCn1cc(S(=O)(=O)c2cc(C)cc(C)c2)c(=O)c2cc(F)c(N3CCCC3)cc21,i
COCCNC(=O)[C@@H]1C[C@@H](O)CN1C1CCN(C(=O)COc2ccccc2)CC1,-4%
O=C(Cn1c(=O)nc(-c2ccccc2)c2ccccc21)Nc1ccc(Cl)c(C(F)(F)F)c1,i
COc1ccc(C(=O)NCc2ccc3c(c2)CCN3C(=O)c2ccc(Cl)cc2)c(OC)c1,9%
Cc1c(NC(=O)c2ccc(N3CCC(C)CC3)c([N+](=O)[O-])c2)cccc1-c1nc2ccccc2o1,-3%
C[C@@H]1C(=O)O[C@H]2[C@H]1CC[C@@]1(C)Cc3sc(NC(=O)c4c(Cl)cccc4Cl)nc3[C@@H](C)[C@H]21,i
OCC1(Cc2ccccc2Cl)CCN(Cc2cc3ccccc3o2)CC1,8.9µM*
Cc1nc(CCNC(=O)CCc2ccccc2)no1,-5%
CCOc1ccc(NC(=O)c2cnn3c2NC(c2ccccc2)=CC3c2cccc(OC)c2OC)cc1 (centres undefined),2.5µM*
O=C(c1cccc2c1OCCO2)N1CCCn2nc(CO)cc2C1,-10%
O=C(Cn1c(=O)n(Cc2ccc(C(=O)NCc3ccccc3Cl)cc2)c(=O)c2ccccc21)Nc1ccc(F)c(Cl)c1,10µM*
O=C([C@H]1CN2CCC1C[C@@H]2Cn1cc(-c2ccccn2)nn1)N1CCOCC1 (some centres undefined),8%[44.1 µM]
COc1cccc(C(=O)Nc2cc(-c3ccccc3)no2)c1,-1%
